The source of these data is PubChem BioAssay (NCATS).

The target in test [1] is Cytochrome P450 3A4 (Homo sapiens) (UniProt P08684). The test is described as follows: qHTS Assay for Activators of Cytochrome P450 3A4 (AID 885). Note: nearly all actives have a fitted effect of over 65% in size. In a few lines: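 Activators are scored by enhanced luminescence from CYP3A4 conversion of luciferin-PPXE (25uM, equal to KM) to luciferin, after 60 min at RT with an NADPH-regenerating system.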
A general note: In qHTS, concentration-response curves come from the screen itself.

For test [2] the target is unchanged. The test is described as follows: qHTS Assay for Inhibitors and Substrates of Cytochrome P450 3A4 (AID 884). Note: nearly all actives have a fitted effect of over 50% in size. Note: potency is the fitted concentration of half-maximal effect. The essentials: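 Luminescent readout of luciferin produced by CYP3A4 (20 nM) dealkylation of Luciferin-PPXE, 25 uM (its KM). NADPH-driven reaction ran 60 min at RT after 10 min compound preincubation; data scaled to 57 uM ketoconazole as 100% inhibition.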

The nature of test [3]: Confirmation and Secondary Assay for Modulators of Hemoglobin Beta Chain Splicing at IVS2 654 locus (AID 910).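 Note: HeLa cells stably carrying EGFP split by mutant beta-globin IVS2-654 intron.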 In a few lines: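 Readout: per-well total peak green fluorescence (488 nm ex, 500–520 nm em) from objects 5–250 µm, reflecting correct splicing of an EGFP-654 reporter. Compounds were applied for 2 days at 37 °C to overnight-plated HeLa EGFP-654 cells; controls were DMSO and 500 nM IVS2-654 PNA.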

Test [4] is described as follows: Confirmation and Secondary Assay for Modulators of Hemoglobin Beta Chain Splicing at IVS2 705 locus (AID 930).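 Note: HeLa cells stably expressing the EGFP-705 splicing reporter; GFP fluorescence per well restored by corrected splicing of the IVS2-705 intron in EGFP; series mostly up to about 46 µM.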 The essentials: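 Read-out: total peak GFP fluorescence per well (488 nm excitation, 500-520 nm emission) by laser-scanning cytometry. Cells: HeLa EGFP-705 splicing reporter, 2 days compound exposure in Optimem/2% FCS.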
The target of test [5] is Cytochrome P450 2C19 (Homo sapiens) (UniProt P33261). The test is described as follows: qHTS Assay for Inhibitors and Substrates of Cytochrome P450 2C19 (AID 899). Note: nearly all actives have a fitted effect of over 60% in size. Note: potency is the fitted concentration of half-maximal effect. In a few lines: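 Reactions contain 5nM enzyme, 10uM Luciferin-H EGE (KM) and 50mM KPO4; compound preincubates 10 min at 37C, NADPH regeneration starts turnover for 60 min. Luminescence after detection reagent gives activity.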
Chain of Cytochrome P450 2C19 (Homo sapiens) (P33261 whole entry, looked up): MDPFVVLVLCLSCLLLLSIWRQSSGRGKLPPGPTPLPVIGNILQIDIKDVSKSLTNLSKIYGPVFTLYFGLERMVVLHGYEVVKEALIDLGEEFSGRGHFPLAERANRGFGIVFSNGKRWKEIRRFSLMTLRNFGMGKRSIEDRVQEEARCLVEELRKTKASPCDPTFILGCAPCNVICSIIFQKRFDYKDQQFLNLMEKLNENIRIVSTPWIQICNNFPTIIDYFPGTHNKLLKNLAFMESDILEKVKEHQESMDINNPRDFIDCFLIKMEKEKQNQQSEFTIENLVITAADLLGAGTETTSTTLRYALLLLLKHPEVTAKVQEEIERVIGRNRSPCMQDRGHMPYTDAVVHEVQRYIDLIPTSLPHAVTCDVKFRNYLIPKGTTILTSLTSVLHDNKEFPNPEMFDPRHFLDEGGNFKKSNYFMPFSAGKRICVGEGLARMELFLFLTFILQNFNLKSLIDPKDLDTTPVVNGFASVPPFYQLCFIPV

Test [6] concerns the target Muscarinic acetylcholine receptor M1 (Rattus norvegicus) (UniProt P08482). In words: qHTS Assay for Antagonists of Acetylcholine Muscarinic M1 Receptor: Measurement of IP-One Response (AID 944). Note: potency is the fitted concentration of half-maximal effect; nearly all actives have a fitted effect of over 75% in size. In a few lines:
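Read-out: HTRF competition between d2-IP1 and Eu-cryptate anti-IP1 antibody, emission 620 and 665 nm. Stimulus was carbachol, EC80 (200 nM), for 30 min in M1-CHO cells (rat receptor), after 10 min compound pre-treatment.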

Test [7] is described as follows: qHTS Assay for Identification of Small Molecule Antagonists for NFkB Signaling Pathway (AID 895; active = well fitted inhibition curve with a large enough effect in the signal ratio, with a control signal flat, not every such curve was filed as active; the % refers to the signal ratio; note: potency is the fitted concentration of half-maximal effect). The essentials: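 Beta-lactamase reporter read-out (460 and 530 nm emission ratio, 405 nm excitation, 2 hrs substrate loading RT) after 5 hr stimulation with 10 pM TNF alpha in compound-treated NFkB-bla ME-180 cells in low-serum medium.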
The target of test [8] is Muscarinic acetylcholine receptor M1 (Rattus norvegicus) (UniProt P08482). The test is described as follows: qHTS Assay for Antagonists of Acetylcholine Muscarinic M1 Receptor: Kinetic Measurement of Intracellular Calcium Response (AID 943). Note: potency is the fitted concentration of half-maximal effect; nearly all actives have a fitted effect of over 75% in size. The essentials:
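Read-out: peak over basal Fluo-4 fluorescence, kinetic at 1 Hz for 4 min after EC80 carbachol (100 nM final). Rat M1-CHO cells, dye loaded 1 h at 37C, compound added 10 min before agonist.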

Test [9] in a line: qHTS Assay for Identification of Small Molecule Antagonists for Thrombopoietin (TPO) Signaling Pathway (AID 918). Note: potency is the fitted concentration of half-maximal effect; nearly all actives have a fitted effect of over 60% in size. The following applies: TPO-dependent cell signaling reporter, antagonist mode. The essentials:
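Luminescence read-out: GPIIb-promoter luciferase in Ba/F3 cells carrying human TPO receptor. Compounds added with 26 pM TPO (EC50), 24 hrs, 37 C, 5% CO2; cells deprived of IL-3 overnight beforehand. Inhibition of signal scored.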

Test [10] addresses Pyruvate kinase (Leishmania mexicana) (UniProt Q27686). In words: qHTS Validation Assay for Inhibitors of Leishmania Mexicana Pyruvate Kinase (AID 945). In a few lines: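 Luminescent ATP detection (PKLight) after a 1 h room-temperature reaction of 0.2 nM LmPYK E451W mutant with 0.5 mM PEP and 0.1 mM ADP at pH 7.2. Activity is normalized to DMSO-only control wells.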
Test [11] addresses Alpha-galactosidase (Coffea arabica) (UniProt Q42656). The test is described as follows: Counterscreen for Glucocerebrosidase Inhibitors: qHTS Assay for Coffee Bean alpha-Galactosidase at pH 4.5 (AID 957). Note: series mostly up to about 77 µM. In a few lines: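 Fluorogenic read-out: 4-methylumbelliferone at Ex 365/Em 440 nm after NaOH/glycine stop (pH 10). Enzyme 2 nM, 4-MU-alpha-galactoside 80 uM, citrate buffer pH 4.5, 20 min RT; normalized to no-enzyme and enzyme controls.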
On the technique in general: Counterscreens check selectivity or assay interference.

For test [12] the target is unchanged. The test is described as follows: Counterscreen for Glucocerebrosidase Inhibitors: qHTS Assay for Coffee Bean alpha-Galactosidase at pH 5.9 (AID 998). In a few lines:
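Fluorogenic 4-MU substrate hydrolysis, 80 uM substrate and 2 nM coffee bean alpha-galactosidase, pH 5.9 citrate buffer, 20 min at room temperature, then NaOH/glycine stop. Titration 0.7 nM–77 uM, normalized to no-enzyme and enzyme controls, AC50 via Hill equation.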

A number with no mark means an inactive call. Inconclusive results are not listed. Where a call stands in place of a potency, no number is given. Active and inactive are the calls of the source. Unless noted, calls come from the whole dose curve; as a rule, active = well fitted curve in the direction sought with a large enough effect; inconclusive = small, poorly fitted or top-dose-only effect, or another doubt; inactive = no such curve, though single readings can be large; an effect the other way counts as inactive or inconclusive.

Chain of Muscarinic acetylcholine receptor M1 (Rattus norvegicus) (P08482 whole entry, looked up): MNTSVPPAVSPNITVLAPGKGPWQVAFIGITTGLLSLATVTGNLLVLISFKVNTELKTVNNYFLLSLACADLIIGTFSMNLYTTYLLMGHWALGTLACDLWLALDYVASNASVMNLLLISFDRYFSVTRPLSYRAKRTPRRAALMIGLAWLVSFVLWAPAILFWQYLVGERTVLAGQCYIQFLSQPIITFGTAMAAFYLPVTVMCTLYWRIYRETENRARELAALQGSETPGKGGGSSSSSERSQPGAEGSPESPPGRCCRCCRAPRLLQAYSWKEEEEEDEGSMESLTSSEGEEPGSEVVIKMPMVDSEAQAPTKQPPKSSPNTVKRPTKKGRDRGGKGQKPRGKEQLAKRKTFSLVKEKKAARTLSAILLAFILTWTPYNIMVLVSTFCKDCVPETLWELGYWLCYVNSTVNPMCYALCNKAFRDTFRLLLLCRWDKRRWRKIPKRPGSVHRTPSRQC
Chain of Alpha-galactosidase (Coffea arabica) (Q42656 whole entry, looked up): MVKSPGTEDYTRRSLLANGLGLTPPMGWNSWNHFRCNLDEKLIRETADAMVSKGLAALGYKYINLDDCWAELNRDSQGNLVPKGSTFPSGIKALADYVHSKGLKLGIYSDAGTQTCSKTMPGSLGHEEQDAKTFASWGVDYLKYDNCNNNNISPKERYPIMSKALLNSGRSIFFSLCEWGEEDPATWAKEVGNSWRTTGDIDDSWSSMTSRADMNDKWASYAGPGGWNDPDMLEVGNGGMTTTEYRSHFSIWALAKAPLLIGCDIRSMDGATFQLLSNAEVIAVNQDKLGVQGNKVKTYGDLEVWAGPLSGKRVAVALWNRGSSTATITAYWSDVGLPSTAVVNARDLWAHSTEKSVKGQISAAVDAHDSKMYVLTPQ
Chain of Cytochrome P450 3A4 (Homo sapiens) (P08684 whole entry, looked up): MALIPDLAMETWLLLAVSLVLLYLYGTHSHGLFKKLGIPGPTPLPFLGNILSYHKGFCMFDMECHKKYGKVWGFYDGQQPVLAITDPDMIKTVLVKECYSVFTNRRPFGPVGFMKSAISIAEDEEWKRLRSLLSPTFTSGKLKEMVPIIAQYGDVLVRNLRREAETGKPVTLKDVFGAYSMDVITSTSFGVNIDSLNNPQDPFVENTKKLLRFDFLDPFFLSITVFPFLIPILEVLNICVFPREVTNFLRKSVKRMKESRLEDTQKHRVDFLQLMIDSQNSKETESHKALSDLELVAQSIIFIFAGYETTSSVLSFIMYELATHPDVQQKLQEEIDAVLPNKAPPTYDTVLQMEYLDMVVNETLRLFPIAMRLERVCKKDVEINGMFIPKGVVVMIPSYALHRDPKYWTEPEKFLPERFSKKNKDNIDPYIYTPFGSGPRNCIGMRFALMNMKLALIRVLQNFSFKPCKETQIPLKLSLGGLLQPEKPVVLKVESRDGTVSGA
Chain of Pyruvate kinase (Leishmania mexicana) (Q27686 2-499 E452W): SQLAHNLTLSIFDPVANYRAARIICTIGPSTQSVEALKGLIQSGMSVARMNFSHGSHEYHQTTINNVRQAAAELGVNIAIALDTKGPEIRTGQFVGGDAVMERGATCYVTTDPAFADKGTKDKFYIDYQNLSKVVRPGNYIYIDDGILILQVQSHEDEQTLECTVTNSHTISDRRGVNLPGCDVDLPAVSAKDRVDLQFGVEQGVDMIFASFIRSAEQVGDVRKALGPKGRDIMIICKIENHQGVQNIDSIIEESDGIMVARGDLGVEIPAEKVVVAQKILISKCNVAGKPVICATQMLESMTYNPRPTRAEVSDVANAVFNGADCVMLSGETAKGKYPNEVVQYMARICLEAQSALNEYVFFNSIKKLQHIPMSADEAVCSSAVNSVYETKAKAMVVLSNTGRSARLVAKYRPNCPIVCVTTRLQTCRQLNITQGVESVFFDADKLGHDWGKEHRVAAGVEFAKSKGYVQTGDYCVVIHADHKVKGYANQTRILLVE

Consider `Oc1ccc2c(c1)OCO2`, for which the Potency entry in [1] is “inactive”.

As for `CC1(C)C(=O)[C@@H]2OC2[C@@]2(C)C1CC(O)[C@]1(C)C2CC[C@@]2(C)C(c3ccoc3)OC(=O)C3OC312` (some centres undefined), the Potency in test [2] was 1 µM (active). Further, the Potency result in test [1] and in test [3] was “inactive” in each case. Moreover, in [4], the molecule was classed as inactive.

Take `COc1cc2c(cc1OC)C1C(=O)c3c(cc4c(c3O)C=CC(C)(C)O4)OC1CO2` (centres undefined): the Potency in test [2] was 15.8 µM (active). Also, the Potency result in test [1] is “inactive”.

As for `COC(=O)[C@@H]1[C@@H](O)[C@@]2(O)c3c(OC)cc(OC)cc3O[C@@]2(c2ccc(OC)cc2)[C@H]1c1ccccc1`, the activity change, positive = activation in test [1] is -35.6% [at 11.4 µM].

With `COC(=O)[C@H]1C[C@H]2CC[C@H](O)C[C@H]2N1CC1CC1`, the Potency result in test [1] was “inactive”.

`C=C(CO)C1Cc2c(ccc3c2OC2COc4cc(OC)c(OC)cc4C2C3=O)O1` (centres undefined): in test [2], the Potency was 31.6 µM (active). Also, the Potency entry in [1] is “inactive”.

Regarding `CC(=O)OC1CCC2C3CCc4cc(O)ccc4C3CCC12C` (centres undefined), the Potency result in test [1] is “inactive”.

With `CC(C)=CCCC1(C)C=Cc2c(O)c3c(c(CC=C(C)C)c2O1)OC12C(CC4CC1C(C)(C)OC2(C/C=C(/C)C(=O)O)C4O)C3=O` (centres undefined), the Potency result in test [2] and in test [3] was “inactive” throughout. Besides, the call in test [4] was inactive.

For the molecule `CCCCCCCCCc1ccc(OCCOCCOCCOCCOCCOCCOCCOCCOCCO)cc1`, the Potency in [2] is 31.6 µM (active). The Potency entry in test [1] was “inactive”.

As for `[O-]/[N+](=N\O)c1ccccc1`, the Potency entry in test [1] is “inactive”.

Turning to `CC(C)CCCC1(C)C=Cc2c(O)c3c(c(CCC(C)C)c2O1)OC12C(CC4CC1C(C)(C)OC2(CCC(C)C(=O)O)C4O)C3=O` (centres undefined), the Potency entry in [2] and in [3] was “inactive” in each case. The result in test [4] was inactive.

Turning to `CC(=O)Oc1ccc(/C=C/c2cc(OC(C)=O)cc(OC(C)=O)c2)cc1`, in [2], the Potency is 10 µM (active). In addition, the Potency result in test [1] and in [3] was “inactive” each time. Moreover, the result in [4] was inactive.

`C[C@@]1([C@@H](NP(=O)(c2ccccc2)c2ccccc2)c2ccccc2)C[C@H]1CCO`: the Potency in [2] is 7.94 µM (active). Also, the Potency entry in test [1] is “inactive”.

`CC(C)CCC[C@@H](C)[C@@H]1CC[C@@H]2[C@H]3CC[C@H]4C[C@@H](N)CC[C@@]4(C)[C@@H]3CC[C@]21C`: the activity, negative = inhibition in test [5] is 61.6% [at 11.4 µM].

In the case of `CC(=O)[C@@H]1CC[C@@H]2[C@@H]3CCC4=CC(=O)CC[C@@]4(C)[C@H]3CC[C@]21C`, the Potency in test [5] was 7.94 µM (active).

On to `COc1cc2ccc(=O)oc2c2ccoc12`, for which the Potency result in [3] is “inactive”. Moreover, in test [4], the molecule was classed as inactive.

Take `COC(=O)[C@]1(C)CC[C@@]2(C)CC[C@@]3(C)C4=CCc5c(cc(O)c(O)c5C)[C@]4(C)CC[C@@]3(C)C2C1` (some centres undefined): the Potency entry in test [3] was “inactive”. The molecule was classed as inactive in test [4].

For `Clc1ccc(C(c2ccc(Cl)cc2)n2cc[n+](C[C@@H](OCc3ccc(Cl)cc3Cl)c3ccc(Cl)cc3Cl)c2)cc1`, the Potency in [6] was 14.1 µM (active).

As for `CN1[C@@H](CC(=O)c2ccccc2)CCC[C@@H]1C[C@@H](O)c1ccccc1`, the values for the Potency in test [7] and in [8] were 12.6 µM [stimulated with 10 pM TNF alpha] (active) and 5.62 µM (active), respectively.

`C=C(C)C1Cc2c(ccc3c2OC2COc4cc(OC)c(OC)cc4C2C3=O)O1` (centres undefined): the Potency result in test [3] is “inactive”. Further, in [4], the molecule was called inactive.

Turning to `CC1=C(O)C(=O)C=C2C1=CC=C1[C@]2(C)CC[C@@]2(C)C3C[C@](C)(C(=O)O)CC[C@@]3(C)CC[C@@]12C` (some centres undefined), the Potency entry in test [3] was “inactive”. Also, in test [4], the outcome was inactive.

As to `COc1ccc2c(c1)CCC1C2CC[C@]2(C)[C@H](NCCCCCCN3C(=O)C=CC3=O)CC[C@@H]12` (some centres undefined), the Potency in test [9] was 2 µM (active).

On to `CC[C@@H]1CN2CCc3cc(OC)c(OC)cc3[C@H]2C[C@@H]1C[C@@H]1NCCc2cc(OC)c(OC)cc21`, for which the Potency in test [9] is 0.0631 µM (active).

For `CC(=O)O[C@@H]1[C@H]([N+]2(C)CCCCC2)C[C@@H]2[C@@H]3CC[C@@H]4C[C@@H](OC(C)=O)[C@H]([N+]5(C)CCCCC5)C[C@@]4(C)[C@H]3CC[C@]21C`, the Potency in [8] is 8.91 µM (active); in [6], 14.1 µM (active).

`CC(C)[C@@H]1NC(=O)[C@H](CCCCN)NC(=O)[C@H](Cc2c[nH]c3ccccc23)NC(=O)[C@H](Cc2ccc(O)cc2)NC(=O)[C@H](C)N(C)C(=O)[C@H](Cc2ccccc2)NC1=O`: in test [10], the Potency entry was “inactive”.

Turning to `O=C(NCCNC[C@@H](O)COc1ccc(O)cc1)N1CCOCC1`, the molecule was classed as inactive in [11] and in test [12].

`CC(C)CN(C)c1nc(N)c(C(=O)N=C(N)N)nc1Cl`: the molecule was called inactive in [11] and in [12].

Regarding `CC(C)C[C@H](NC(=O)[C@@H](O)[C@@H](N)Cc1ccccc1)C(=O)O`, the molecule was called inactive in test [11] and in test [12].

Regarding `CC(C)(C)NC[C@H](O)COc1cccc2[nH]c(=O)[nH]c12`, the call in test [11] and in test [12] was inactive.

On to `CC[C@]1(O)C[C@H]2CN(CCc3c([nH]c4ccccc34)[C@](C(=O)OC)(c3cc4c(cc3OC)N(C=O)[C@H]3[C@@](O)(C(=O)OC)[C@H](OC(C)=O)[C@@]5(CC)C=CCN6CC[C@]43[C@H]65)C2)C1`, for which the call in test [11] and in test [12] was inactive.

Consider `OC[C@@H]1O[C@@H](n2cnc3c(NC4CCCCC4)ncnc32)[C@@H](O)[C@H]1O`, for which the result in test [11] and in test [12] was inactive.

Consider `CC(C)(C(=O)O)c1ccc([C@@H](O)CCCN2CCC(C(O)(c3ccccc3)c3ccccc3)CC2)cc1`, for which the molecule was called inactive in test [11] and in test [12].

Turning to `CCCN1C[C@@H](CSC)C[C@H]2c3cccc4[nH]cc(c34)C[C@@H]21`, the result in test [11] and in [12] was inactive.

With `COCCOC(=O)C1=C(C)NC(C)=C(C(=O)OC(C)C)[C@@H]1c1cccc([N+](=O)[O-])c1`, the outcome in [11] and in test [12] was inactive.

For `COc1cc2c(cc1C(F)(F)F)N(C(=O)Nc1cc(F)cc(-c3cccnc3)c1)CC2`, the call in [11] and in test [12] was inactive.

Regarding `O=C(O)C[C@@H]1CCCc2ccccc2[C@H]1O`, the molecule was called inactive in test [11] and in test [12].

For `CN(C)CCCO[C@H]1[C@H]([C@H](O)CO)O[C@H]2OC(C)(C)O[C@@H]21`, the call in test [11] and in [12] was inactive.
